Inconclusive results are not listed. Active and inactive are the calls of the source. The calls were made as follows, unless noted: active = hit-call score of the fitted dose curve at least 0.9, where 1 is the maximum; inactive = score below 0.9.
Key:
THRB (gene 7068) = THRB (gene 7068) (UniProt P10828); assay: TOX21_TRB_COA_Agonist_Followup_ratio: Tox21 Thyroid Hormone Receptor beta Agonism through Coactivator Recruitment Follow-Up Assay, Ratio (AID 2283963)
Outline: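 Cell-free TR-FRET coactivator recruitment: GST-tagged TRβ LBD (5.0 nM) with 0.10% BSA incubated with compound, then fluorescein-SRC-2 peptide (200 nM) and Tb-anti-GST antibody (2 nM) added. 520:495 nm ratio normalized to DMSO (0%) and T3 (100%).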

[1] = target: Retinoic acid receptor RXR-alpha (Homo sapiens) (UniProt P19793); assay: TOX21_TR_RXR_BLA_Agonist_Followup_ratio: Tox21 Thyroid Hormone Receptor beta Retinoid X Receptor alpha (RXRa) Agonism Beta-lactamase (BLA) Follow-Up Assay, Ratio (AID 2283968; active = hit-call score of the fitted dose curve at least 0.9, where 1 is the maximum)
Chain of Retinoic acid receptor RXR-alpha (Homo sapiens) (P19793 whole entry, looked up): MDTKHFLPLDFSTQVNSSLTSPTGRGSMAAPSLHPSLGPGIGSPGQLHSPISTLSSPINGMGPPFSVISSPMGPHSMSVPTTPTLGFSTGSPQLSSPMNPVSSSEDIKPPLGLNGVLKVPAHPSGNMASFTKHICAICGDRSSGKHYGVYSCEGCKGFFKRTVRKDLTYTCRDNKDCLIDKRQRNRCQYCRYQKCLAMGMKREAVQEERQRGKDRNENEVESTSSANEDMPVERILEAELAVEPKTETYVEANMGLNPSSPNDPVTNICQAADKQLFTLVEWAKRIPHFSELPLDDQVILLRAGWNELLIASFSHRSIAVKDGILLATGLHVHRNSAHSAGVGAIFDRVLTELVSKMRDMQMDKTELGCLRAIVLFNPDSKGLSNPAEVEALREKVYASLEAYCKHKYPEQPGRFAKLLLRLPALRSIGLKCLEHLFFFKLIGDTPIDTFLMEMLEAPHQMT
Outline: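 Cells were first allowed to attach for 5 h, after which compounds in DMSO were pinned at 11 concentrations and incubated 16 h at 37C. LiveBLAzer CCF4-AM substrate was then added for 2 h at room temperature before reading 460 and 530 nm fluorescence.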

[2] = TOX21_TR_RXR_BLA_Agonist_Followup_viability: Viability Assessment in the Tox21 Thyroid Hormone Receptor beta Retinoid X Receptor alpha (RXRa) Agonism Beta-lactamase (BLA) Follow-Up Assay (AID 2283970; active = hit-call score of the fitted dose curve at least 0.9, where 1 is the maximum)
Outline: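 Viability counter-screen run alongside the RXRa bla follow-up: HEK293T reporter cells were treated for 16h at 37C in stripped-serum medium, then ATP was quantified by luciferase-coupled CellTiter-Glo. Decreased signal relative to DMSO marked cytotoxicity.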

[3] = CCTE_Harrill_HTTr_Viability_DMEM_6hr: (Pilot) CCTE's 6-hour Cell Viability Assessment for the High-Throughput Transcriptomics (HTTr) Platform, in MCF-7 cells cultured in DMEM + 10% fetal bovine serum, Harrill Lab (AID 2283973)
Outline: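 Propidium iodide uptake imaged by high-content analysis after six hours of chemical treatment in an eight-concentration series. Cells: MCF-7 grown in DMEM with 10% fetal bovine serum; DMSO as baseline.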

[4] = CCTE_Harrill_HTTr_Viability_DMEM_12hr: (Pilot) CCTE's 12-hour Cell Viability Assessment for the High-Throughput Transcriptomics (HTTr) Platform, in MCF-7 cells cultured in DMEM + 10% fetal bovine serum, Harrill Lab (AID 2283974)
Outline: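 Propidium iodide dye exclusion imaged by high-content microscopy after 12 h chemical exposure (eight concentrations) of MCF-7 cells grown in DMEM plus 10% FBS; values fitted in both directions relative to DMSO.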

[5] = CCTE_Harrill_HTTr_Viability_DMEM_24hr: (Pilot) CCTE's 24-hour Cell Viability Assessment for the High-Throughput Transcriptomics (HTTr) Platform, in MCF-7 cells cultured in DMEM + 10% fetal bovine serum, Harrill Lab (AID 2283975)
Outline: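 Pilot study: propidium iodide dye exclusion, imaged by high content microscopy, after 24 h compound exposure (eight concentrations) in MCF-7 cultured in DMEM + 10% fetal bovine serum; DMSO served as negative control and baseline.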

[6] = CCTE_Harrill_HTTr_Viability_PRF_DMEM_6hr: (Pilot) CCTE's 6-hour Cell Viability Assessment for the High-Throughput Transcriptomics (HTTr) Platform, in MCF-7 cells cultured phenol red-free DMEM + 10% charcoal-stripped fetal bovine serum, Harrill Lab (AID 2283976)
Outline: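 Membrane integrity by high-content imaging of propidium iodide uptake, six hours after dosing with eight concentrations. Cells: MCF-7 grown in phenol red-free DMEM plus 10% charcoal-stripped serum; DMSO serves as baseline for bidirectional fits.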

[7] = CCTE_Harrill_HTTr_Viability_PRF_DMEM_12hr: (Pilot) CCTE's 12-hour Cell Viability Assessment for the High-Throughput Transcriptomics (HTTr) Platform, in MCF-7 cells cultured in phenol red-free DMEM + 10% charcoal-stripped fetal bovine serum, Harrill Lab (AID 2283977)
Outline: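 Membrane integrity was scored via propidium iodide dye exclusion imaging, fitted in both directions relative to DMSO. Compounds ran as eight-point dilutions for 12 hours on MCF-7 grown in phenol red-free DMEM plus 10% charcoal-stripped serum.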

[8] = CCTE_Harrill_HTTr_Viability_PRF_DMEM_24hr: (Pilot) CCTE's 24-hour Cell Viability Assessment for the High-Throughput Transcriptomics (HTTr) Platform, in MCF-7 cells cultured in phenol red-free DMEM + 10% charcoal-stripped fetal bovine serum, Harrill Lab (AID 2283980)
Outline: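 Propidium iodide exclusion imaged at 24 h after dosing scores viability; cells were MCF-7 grown in phenol red-free DMEM plus 10% charcoal-stripped serum, tested in eight concentrations, fitted in both directions against DMSO.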

[9] = CCTE_Harrill_HTTr_Apoptosis_DMEM_6hr: (Pilot) CCTE's 6-hour Apoptosis Assessment for the High-Throughput Transcriptomics (HTTr) Platform, in MCF-7 cells cultured in DMEM + 10% fetal bovine serum, Harrill Lab (AID 2283981)
Outline: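 MCF-7 cells grown in DMEM + 10% FBS were exposed for 6 hours to an eight-point dilution series. CellEvent Caspase 3/7 Green signal was imaged; activity fitted bidirectionally against DMSO.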

Chain of THRB (gene 7068) (P10828 whole entry, looked up, the tested form may be a part): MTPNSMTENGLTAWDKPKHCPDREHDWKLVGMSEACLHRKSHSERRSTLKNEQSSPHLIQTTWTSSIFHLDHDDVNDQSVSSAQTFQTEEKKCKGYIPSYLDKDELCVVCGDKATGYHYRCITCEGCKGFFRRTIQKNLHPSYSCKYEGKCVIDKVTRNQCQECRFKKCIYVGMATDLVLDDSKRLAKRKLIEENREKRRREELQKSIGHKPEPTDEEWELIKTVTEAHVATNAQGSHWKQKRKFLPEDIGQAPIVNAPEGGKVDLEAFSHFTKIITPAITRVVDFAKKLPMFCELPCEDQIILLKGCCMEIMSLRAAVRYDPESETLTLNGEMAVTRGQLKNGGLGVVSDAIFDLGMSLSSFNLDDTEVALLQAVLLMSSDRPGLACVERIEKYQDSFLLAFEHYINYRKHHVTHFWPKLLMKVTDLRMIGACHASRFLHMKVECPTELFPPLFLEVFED

With C=C(C)C(=O)[O][Sn]([CH2]CCC)([CH2]CCC)[CH2]CCC the outcome (THRB (gene 7068)) was “inactive”, the AC50 [1] was 0.116 µM (active) and the AC50 [2] was 15.1 µM (active).
For C[C@@H]1C[C@@H]([C@H](O)CC2CC(=O)NC(=O)C2)C(=O)[C@@H](C)C1, the outcome [3] was “inactive”, the outcome [4] was “inactive” and the AC50 [5] was 7.82 µM (active). For the same compound, the outcome [6] was “inactive”, the outcome [7] was “inactive” and the AC50 [8] was 9.42 µM (active). For the same compound, the outcome [9] was “inactive”.
In the case of NNC(=S)NN, the outcome (THRB (gene 7068)) was “inactive”, the outcome [1] was “inactive” and the outcome [2] was “inactive”.
For CC(C)(OO)c1ccccc1, the outcome (THRB (gene 7068)) was “inactive”, the outcome [1] was “inactive” and the outcome [2] was “inactive”.
For CC(C)(c1ccccc1)c1ccc(O)c(C(C)(C)c2ccccc2)c1, the outcome (THRB (gene 7068)) was “inactive” and the outcome [2] was “inactive”.
